In the test the test system is Plasmodium falciparum. The test is described as follows: Calibr Malaria Delayed Death Assay SOP. Type of test: functional, organism-based. Also on record: scale not given: in the data most compounds retested in dose-response had high values. The note with it: concentration 4.99e-06 (unit not given; other assays of the set use mol/L).

The record followed here is ChEMBL document CHEMBL3988442, “University of Dundee, Small-Polar-MMV Screening Library” (2021).

“And” between values parts separate entries of the source, which are not always exact repeats. Identical values can stand only once. The campaign covered roughly 38,000 compounds. About 1,200 (3.2%) showed an effect of 50% or more. The median lay at about -58%. The sample as a whole holds a higher share of strong results than the screen did.

As to `CC(C)(C)c1ncc(CNCC2CCCn3ccnc32)s1` (configuration not stated), the “Percent Effect” value was 11.38%.

Regarding `CCc1nnc(CN2CCN(c3cccc(OC)c3)C(=O)C2)o1`, the “Percent Effect” value is reported as -165.5%. Turning to `CN(C)C(=O)COCC1CN(C2CCC2)Cc2ncn(C)c21.O=C(O)C(F)(F)F.O=C(O)C(F)(F)F` (configuration not stated), the “Percent Effect” value is given as -81.18%. Same read-out and setting: then `Cc1cc(C2CCCN(Cc3nnc(Cc4ccccc4)o3)C2)n[nH]1` (configuration not stated), with -117.5%; and `CCn1cc(CNC2CCN(c3c(F)cccc3F)C2)cn1` (configuration not stated), with -15.51%.

Regarding `Cc1cccc(N2CCN(C(=O)C3CC4(CCNCC4)CN3)CC2)n1` (configuration not stated), the “Percent Effect” value is reported as -69.89%. Same read-out and setting: then `CCc1nccn1CCNC1CCN(c2nc3ccc(Cl)cc3s2)CC1`, with 85.53%; and `CCCNC(=O)CCC(=O)n1nc(C)c2ccccc21`, with -0.03666%; and `Cc1noc(C)c1CN1CCO[C@H]2CN(Cc3cccc(F)c3)C[C@H]21.O=C(O)C(F)(F)F.O=C(O)C(F)(F)F`, with -38.58%. On the same count and under the same terms, then `Cc1cc(CN2CCN(c3ccnc(-c4ccccc4)n3)CC2)no1`, with -117.2%; and `CCc1cc(NCCc2cccnc2)n2nc(C)c(C)c2n1`, with -66.72%; and `Cc1cccc(CN2C[C@H]3CCC[C@@]3(COCc3csc(C)n3)C2)n1.O=C(O)C(F)(F)F.O=C(O)C(F)(F)F`, with 81.41%.

For `Cc1nc(C2CCCNC2)cc(N(Cc2nccn2C)C2CC2)n1` (configuration not stated), the “Percent Effect” value is 7.981%. The same measure, in the same setting: for `CO[C@@H]1CCN(c2nnc(C)s2)C[C@@H]1Cc1ccccc1.O=C(O)C(F)(F)F` the value was -42.62%; for `CCN(C(C)c1cccc(O)c1)S(=O)(=O)c1cccnc1` (configuration not stated), 75.64%; for `CCc1ccc(CNC(=O)Cn2ccc3sccc3c2=O)cc1`, -94.67%. In the case of `Cc1csc(CNC(=O)N2CCN(Cc3ccco3)CC2)n1`, the “Percent Effect” value was -96.64%.

Turning to `Cc1ccc(Cl)cc1NC(=O)Nc1c[nH]c(=O)[nH]c1=O`, the “Percent Effect” value was -189.6%.

Regarding `CCc1ccc(CN(C/C=C/c2ccccc2)CCOC)nc1`, the “Percent Effect” value amounted to 52.86%. The same measure, in the same setting: then `CCc1ccc(C2c3nc[nH]c3CCN2Cc2nccn2CC)nc1` (configuration not stated), with 89.79%; and `COc1c(CNC2CCCOc3ccccc32)c(C)nn1C` (configuration not stated), with -45.12%. With `Cc1ccc(C)c(-n2ncc(C(=O)NCC3COC(C)(C)O3)c2N)c1` (configuration not stated), the “Percent Effect” value was -97.45%. Turning to `Cn1nc(CO)c2c1CCN(c1ncnc3c1CCNC3)C2`, the “Percent Effect” value was -81.19%. As for `N#CCCCS(=O)(=O)NC1(c2cccc(Cl)c2)CC1`, the “Percent Effect” value is recorded as -108.7%. Same read-out and setting: then `CCc1cc(N2CCC(NCCc3nc(C)c(C)s3)CC2)nc(C)n1`, with 38.37%; and `N#Cc1cc(Cn2cnc(C3CCC3)cc2=O)ccc1F`, with -42.13%. Same read-out and setting: for `CCn1nc2c(cc1=O)CN(CCOc1ccccc1C#N)CC2` the value was -106.3%. Same read-out and setting: for `COc1cc(CN2CCCC2c2cccc(F)c2)cc(OC)c1OC` (configuration not stated) the value was 25.35%; for `CC(C)(C)OC(=O)N1CCN(C(=O)c2cnn3c2OCCC3)CC1`, -73.8%.

Consider `CN(C)c1ncccc1CNCc1ccc(N2CCOCC2)cc1`, for which the “Percent Effect” value was -64.22%. Still for that read-out and setting: then `O=C(O)C(F)(F)F.O=C(O)C(F)(F)F.O=C(O)C(F)(F)F.c1cnn(C[C@@H]2C[C@@H]3CN(CC4CC4)CC[C@@H]3N2c2nccs2)c1`, with 89.5%; and `Cn1cc(N2CC3(CCN(Cc4ccccc4)CC3)OCC2=O)cn1.O=C(O)C(F)(F)F`, with -75.76%. As for `CCCC(=O)N1CCC2(CC1)CC(NC(C)=O)c1ccccc1O2` (configuration not stated), the “Percent Effect” value is reported as -58.82%. Turning to `Cn1ccnc1CN1CCCC(CCc2ccc(F)c(F)c2)C1` (configuration not stated), the “Percent Effect” value is on record as 73.33%. As for `CN(C)C1(CNc2ncc(Br)cn2)CCOCC1`, the “Percent Effect” value is on record as 27.48%. The same measure, in the same setting: then `N[C@H]1CN(S(=O)(=O)c2ccccc2)C[C@@H]1C1CC1`, with -1.115%; and `CN(CC1CCN(CCO)CC1)CC(O)c1ccc(F)cc1` (configuration not stated), with 68.91%. The same measure, in the same setting: then `c1cncc(NCCNC2CCCNC2)c1` (configuration not stated), with -4.225%. On the same count and under the same terms, for `CC(C)C(=O)NCC(=O)N(C)C1CCCN(C2Cc3ccccc3C2)C1` (configuration not stated) the value was -100.1%; for `CC(C)(C)c1nccc(N2CCC(OCCN3CCCCC3)C2)n1` (configuration not stated), 62.36%; for `O=C(c1cc(Cl)ccc1OC1CCN(C2CCCC2)CC1)N1CC(O)C1`, -105.7%. For `Cc1ccc(CNC(C)c2nnc3n2CCCC3)o1` (configuration not stated), the “Percent Effect” value was -20.3%. Same read-out and setting: for `Cc1cc(N2CCCC(c3[nH]ncc3Cc3ccccc3)C2)nc(N)n1` (configuration not stated) the value was 72.87%; for `Cc1nc(COC[C@@]23CCC[C@@H]2CN(Cc2nccs2)C3)cs1.O=C(O)C(F)(F)F`, -17.19%; for `Cc1nc(CN(C)C2CCN(Cc3nc4c(F)cccc4[nH]3)C2)no1` (configuration not stated), -2.567%. Still for that read-out and setting: then `COCC(C)NC(=O)CN1CCC(CO)CC1` (configuration not stated), with -50.48%.

As to `COC(=O)c1ccc2c(-c3ccnc(N[C@@H](C)CO)n3)c[nH]c2c1`, the “Percent Effect” value is on record as -32.75%. On the same count and under the same terms, for `COCCCC1CCN([C@@H]2c3ccccc3C3(CCNCC3)[C@H]2O)CC1` the value was 36.42%.

As to `CC(C)n1c2ccccc2c2c1cc(C(=O)O)n2C(=O)N(C)C`, the “Percent Effect” value is reported as -103.4%. On the same count and under the same terms, then `CC(=O)N1CCN(c2cc(N3CCOCC3)cnn2)CC1`, with -46.73%; and `Cn1cc(C[C@H]2[C@H](O)CCN2Cc2ccncc2)cn1.O=C(O)C(F)(F)F.O=C(O)C(F)(F)F`, with -36.65%; and `CC(C)c1n[nH]c(C2CN(C(=O)c3cc(C(N)=O)cs3)CCO2)n1` (configuration not stated), with -7.804%.

`CCc1ccccc1OCCNCCc1c[nH]cn1`: the “Percent Effect” value stood at 69.73%. For `Cc1nccc(CN2CC[C@H](Oc3cccc(F)c3)[C@@](C)(O)C2)n1`, the “Percent Effect” value is listed as -32.63%.

Regarding `O=C(NCc1c[nH]c(=O)[nH]c1=O)C1CCOc2ccccc2C1` (configuration not stated), the “Percent Effect” value is reported as -114.6%. As for `COc1cc2c(cc1CNC(=O)Cc1ccc(C)nc1)OC(C)C2` (configuration not stated), the “Percent Effect” value is recorded as -97.01%.

Consider `c1ccc(CCCn2ccnc2-c2cn(C3CCNCC3)nn2)nc1`, for which the “Percent Effect” value (4.99 µM) was -23.72% and -17.15%. On to `CS(=O)(=O)N1CCCC12CCN(Cc1ccoc1)CC2`, for which the “Percent Effect” value is given as -46.44%. On the same count and under the same terms, for `CC(c1nc(C(C)(C)C)no1)S(=O)(=O)CC(=O)N(C)C` (configuration not stated) the value was -171.7%. Same read-out and setting: then `O=c1c2ccc(Cl)cc2ncn1CCCN1CCCCC1CO` (configuration not stated), with -12.14%. Same read-out and setting: for `CN1CCC(NCC(O)c2cccc(OCc3ccccc3)c2)CC1` (configuration not stated) the value was 90.23%; for `COc1ccc(CN2CCCC2)cc1Oc1cccc(C#N)n1`, 41.79%.

For `Cc1ccc(S(=O)(=O)NCCc2ccoc2)s1`, the “Percent Effect” value is on record as -129%. Take `Cc1cc(C2CCCN2C(=O)Nc2cn[nH]c2)on1` (configuration not stated): the “Percent Effect” value is on record as -46.01%.

`Cc1ccc(C2CCCN2CC(=O)N(CCC#N)c2ccccc2)cc1` (configuration not stated): the “Percent Effect” value is 61.31%.

`COc1ncccc1C(=O)N1CC[C@H]2C[C@H](c3noc(C)n3)O[C@@H]2C1`: the “Percent Effect” value was -68.36%. Still for that read-out and setting: then `CCNS(=O)(=O)c1cccc(CSC)c1`, with -125.2%.
